Results reported in PubChem BioAssay (NCI).
The panel holds about 83,000 compounds, 20% with a hit somewhere; the sample as a whole holds those more often.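 Activity criterion: percent growth below 10, measured after cells in 96-well plates were exposed to a single compound concentration for 48 hours.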 A number with no mark means an inactive call. Active and inactive are the calls of the source.

Each compound was assayed on M14 melanoma (assay: NCI-60 one-dose screen, 48 h (100 = growth as untreated, 0 = no growth, -100 = all killed)). Details: 10 µM unless noted.

Row | SMILES | growth
1 | COc1cc(/C(C#N)=C/c2ccc3c(c2OC)OCO3)cc2c1OCO2 | -3.69% (active)
2 | CC12CCC3C4(C)COC(c5ccco5)OC4CCC3(C)C1CC(C1=CCOC1=O)O2 (stereo not drawn) | 98.6%
3 | C=C1CCC2C3(C)COC(c4ccc(N(C)C)cc4)OC3CCC2(C)C1C/C=C1/C(=O)OCC1O (stereo not drawn) | 71.7%
